{
  "source": "PubChem BioAssay (Tox21)",
  "note": "Results filed as inconclusive are left out. Values without a mark were called inactive. Activity calls are given as the source filed them. The call rests on the fitted dose curve; in most records, active means well fitted activation curve with a large enough effect in the signal ratio in the repeat runs (not every such curve was filed as active); inconclusive means weak or mixed curves; inactive means flat fitted curve, though single readings scatter; the % refers to the signal ratio. On the % scale 0 is the no-effect control and ±100 the full control effect.",
  "data": [
    {"assay": "qHTS assay to identify small molecule agonists of the hypoxia (HIF-1) signaling pathway (AID 1224846)", "details": "HRE-bla ME-180 cells, beta-lactamase ratio, 17 h; series mostly up to 76.8 µM; activation: at the top concentration", "source_text": "U.S. Tox21 Program National Center for Advancing Translational Sciences [NCATS] NIH Chemical Genomics Center [NCGC] U.S. Environmental Protection Agency [EPA] National Institutes of Environmental Health Sciences [NIEHS] National Toxicology Program [NTP] U.S. Food and Drug Administration [FDA] Tox21 Assay Overview: Hypoxia-inducible factor-1 (HIF-1) is the major hypoxia-regulated transcription factor that controls cellular responses to low oxygen concentration. HIF-1 is composed of two subunits: hypoxia responsive HIF-1-alpha and constitutively expressed HIF-1-beta, which is also known as aryl hydrocarbon receptor nuclear translocator. During hypoxic conditions, HIF-1-alpha heterodimerizes with HIF-1-beta and translocates into the nucleus where the HIF-1 complex binds to the hypoxia-response element (HRE) and activates expression of target genes such as VEGF (vascular endothelial growth factor). The HIF-1 pathway is essential to normal growth and development, and is involved in the pathophysiology of cancer, inflammation, and ischemia. Using a beta-lactamase reporter-gene under control of the hypoxia response element, a cell-based assay [CellSensor(TM) HRE-bla ME-180 from Life Technologies, Carlsbad, CA] was used to measure hypoxia-induced signaling. Tox21 10K library compounds were measured for their ability to induce the reporter gene activity.\nTox21 Assay Protocol Summary: HRE-bla ME-180 cells were dispensed at 2,000 cells per well in 6 uL of assay medium containing 0.5% dialyzed FBS into black wall/clear-bottom 1536-well plates using a Multidrop Combi (Thermo Scientific, Waltham, MA) dispenser. After the assay plates were incubated at 37C and 5% CO2 for 5 hrs, 23 nL of compounds dissolved in DMSO, positive controls or DMSO only was transferred to each well of the assay plate using a Pintool station (Kalypsys, San Diego, CA). The assay plates were incubated at 37C and 5% CO2 for 17 hrs. One uL of LiveBLAzerTM B/G FRET substrate (CCF4-AM) (Life Technologies) was added to each well using a Flying Reagent Dispenser (Aurora Discovery, San Diego, CA).", "values": [
      {"smiles": "CCOC(=O)NNc1nncc2ccccc12", "outcome": "inactive"},
      {"smiles": "CCCCCCCCCCCCc1ccccc1", "outcome": "inactive"},
      {"smiles": "C=C(C)C(=O)Nc1ccc(Cl)c(Cl)c1", "outcome": "inactive"},
      {"smiles": "O=S1(=O)CC=CC1", "outcome": "inactive"},
      {"smiles": "COS(C)(=O)=O", "outcome": "inactive"},
      {"smiles": "CCCCCCCCC/C=C/CC1CC(=O)OC1=O", "note": "(stereo not given)", "outcome": "inactive"},
      {"smiles": "CCCCCC1=CCCC1=O", "outcome": "inactive"},
      {"smiles": "CC(=O)OCC(=O)[C@@]12N=C(C)O[C@@H]1C[C@H]1[C@@H]3CCC4=CC(=O)C=C[C@]4(C)[C@H]3[C@@H](O)C[C@@]12C", "activation": "-1.13% [at 35.5 µM]"},
      {"smiles": "CCCCC(CC)COC(=O)CCCCC(=O)OCC(CC)CCCC", "note": "(stereo not given)", "outcome": "inactive"},
      {"smiles": "O=S(=O)(O)c1ccc2ccccc2c1", "outcome": "inactive"},
      {"smiles": "ON=C1CCCCC1", "activation": "0.0245%"},
      {"smiles": "CCC(O)OCCCOC", "note": "(stereo not given)", "outcome": "inactive"},
      {"smiles": "c1c[nH]cn1", "outcome": "inactive"},
      {"smiles": "CC1CCC2CC1C2(C)C", "note": "(stereo not given)", "outcome": "inactive"},
      {"smiles": "CCC(O)OC(O)CC", "note": "(stereo not given)", "activation": "0.949%"},
      {"smiles": "O=C=NCCCCCCN=C=O", "outcome": "inactive"},
      {"smiles": "Nc1ccccc1[N+](=O)[O-]", "outcome": "inactive"},
      {"smiles": "c1ccc2scnc2c1", "outcome": "inactive"},
      {"smiles": "Fc1ccc(Br)cc1", "outcome": "inactive"},
      {"smiles": "N[C@@H](Cc1cc(I)c(Oc2cc(I)c(O)c(I)c2)c(I)c1)C(=O)O", "outcome": "inactive"},
      {"smiles": "Cc1cc(C)c(C)cc1C", "outcome": "inactive"},
      {"smiles": "C[Si](O[Si](C)(C)C)O[Si](C)(C)C", "activation": "-1.16%"},
      {"smiles": "CCCCCCCCCCCCCCCO", "outcome": "inactive"},
      {"smiles": "CCCCN(CCCC)CCCC", "outcome": "inactive"},
      {"smiles": "O=[N+]([O-])c1ccc(/C=C/c2ccc([N+](=O)[O-])cc2S(=O)(=O)O)c(S(=O)(=O)O)c1", "outcome": "inactive"},
      {"smiles": "CC(=O)CC(=O)Nc1ccccc1C", "outcome": "inactive"},
      {"smiles": "CC(C)c1ccc(S(=O)(=O)O)cc1", "outcome": "inactive"},
      {"smiles": "OCC(CO)(CBr)CBr", "outcome": "inactive"},
      {"smiles": "CC[C@H](C)C(=O)O[C@H]1C[C@@H](C)C=C2C=C[C@H](C)[C@H](CC[C@@H]3C[C@@H](O)CC(=O)O3)[C@H]21", "activation": "-1.58% [at 35.5 µM]"},
      {"smiles": "Cc1cccc(O)c1", "outcome": "inactive"},
      {"smiles": "O=C(Oc1ccccc1)c1ccccc1", "outcome": "inactive"},
      {"smiles": "CC(C)(N)CO", "outcome": "inactive"},
      {"smiles": "O=c1[nH]nnc2ccccc12", "outcome": "inactive"},
      {"smiles": "O=C(O)c1cc(O)c(O)c(O)c1", "outcome": "inactive"},
      {"smiles": "COc1ccc(Nc2ccccc2)c(C)c1", "outcome": "inactive"},
      {"smiles": "CC1CCC(C(C)C)C(O)C1", "note": "(stereo not given)", "outcome": "inactive"},
      {"smiles": "CCCCC(CC)COC(=O)CS", "note": "(stereo not given)", "outcome": "inactive"},
      {"smiles": "CCCCCCCCCCCCOCCO", "activation": "0.863% [at 35.5 µM]"},
      {"smiles": "O=C(O)c1cc(C(=O)O)cc(S(=O)(=O)O)c1", "outcome": "inactive"},
      {"smiles": "CC1=C(C)S(=O)(=O)CCS1(=O)=O", "outcome": "inactive"}
    ]}
  ]
}
